From the supplement of paper PMC11732987, “Enantioselective OTUD7B fragment discovery through chemoproteomics screening and high-throughput optimisation” (Communications Chemistry, 2025)

Columns and labels:
Assay in all cases: log2 ratio of Biotin-Ahx-Ub-VS probe labelling (fragment/DMSO); higher = less target engagement (more negative = stronger competition), active = hit call of the paper (q ≤ 0.05, log2 ratio ≤ -1)
Settings in all cases: compound concentration: 200 uM; treatment time: 3 h
USP16 = USP16 (UniProt Q9Y5T5)
Method in brief: (§1)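 Global-median-normalised Spectronaut label-free quantities were compared by unpaired t-test, and values are average log2 ratios of fragment over vehicle. Only proteins with ≥2 unique peptides were used. HEK293T lysate (495 µg per sample) was treated in triplicate with fragment at 200 µM or vehicle for 3 h and then with Biotin-Ahx-Ub-VS at 0.5 µM final for 1 h. Labelled DUBs were then NeutrAvidin-enriched, digested with LysC and trypsin, and run by diaPASEF LC-MS/MS.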

USP19 = biological target: T1, USP19 (UniProt O94966)
T1 sequence (whole entry): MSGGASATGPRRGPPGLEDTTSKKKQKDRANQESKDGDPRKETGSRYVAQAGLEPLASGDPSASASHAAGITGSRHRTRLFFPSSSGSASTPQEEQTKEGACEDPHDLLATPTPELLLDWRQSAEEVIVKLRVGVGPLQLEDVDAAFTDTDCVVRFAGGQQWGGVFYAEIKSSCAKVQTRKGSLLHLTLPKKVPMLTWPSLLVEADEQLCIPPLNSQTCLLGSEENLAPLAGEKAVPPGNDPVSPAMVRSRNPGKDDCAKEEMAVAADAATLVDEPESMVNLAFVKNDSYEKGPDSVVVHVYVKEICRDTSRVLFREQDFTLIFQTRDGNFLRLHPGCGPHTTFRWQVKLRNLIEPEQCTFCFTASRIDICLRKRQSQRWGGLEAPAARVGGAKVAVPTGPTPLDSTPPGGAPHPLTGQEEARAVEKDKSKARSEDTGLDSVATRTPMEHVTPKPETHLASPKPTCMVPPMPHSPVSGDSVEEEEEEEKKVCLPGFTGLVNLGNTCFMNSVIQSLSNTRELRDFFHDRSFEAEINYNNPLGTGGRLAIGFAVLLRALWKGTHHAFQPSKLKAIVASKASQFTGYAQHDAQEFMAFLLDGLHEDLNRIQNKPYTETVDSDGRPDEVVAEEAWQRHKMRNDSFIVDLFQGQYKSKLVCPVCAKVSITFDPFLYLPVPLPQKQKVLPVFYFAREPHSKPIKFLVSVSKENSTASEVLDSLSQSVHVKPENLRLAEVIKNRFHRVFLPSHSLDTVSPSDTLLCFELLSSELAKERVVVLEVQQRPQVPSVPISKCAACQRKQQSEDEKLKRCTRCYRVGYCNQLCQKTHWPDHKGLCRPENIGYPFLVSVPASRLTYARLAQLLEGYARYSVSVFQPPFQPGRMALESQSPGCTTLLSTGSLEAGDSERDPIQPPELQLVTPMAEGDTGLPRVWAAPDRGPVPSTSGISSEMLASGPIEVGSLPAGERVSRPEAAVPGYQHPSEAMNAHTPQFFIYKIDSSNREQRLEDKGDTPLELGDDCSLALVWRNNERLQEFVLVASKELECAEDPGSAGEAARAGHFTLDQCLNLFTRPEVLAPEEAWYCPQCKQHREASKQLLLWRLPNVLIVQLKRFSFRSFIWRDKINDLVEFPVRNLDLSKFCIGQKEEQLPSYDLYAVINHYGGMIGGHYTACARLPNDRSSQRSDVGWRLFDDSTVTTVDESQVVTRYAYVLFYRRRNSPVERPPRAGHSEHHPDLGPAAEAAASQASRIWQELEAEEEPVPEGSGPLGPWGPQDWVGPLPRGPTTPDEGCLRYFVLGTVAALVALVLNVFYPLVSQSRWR
Method in brief: as §1

USP24 = USP24 (UniProt Q9UPU5)
Method in brief: as §1

USP25 = biological target: T2, USP25 (UniProt Q9UHP3)
T2 sequence (whole entry): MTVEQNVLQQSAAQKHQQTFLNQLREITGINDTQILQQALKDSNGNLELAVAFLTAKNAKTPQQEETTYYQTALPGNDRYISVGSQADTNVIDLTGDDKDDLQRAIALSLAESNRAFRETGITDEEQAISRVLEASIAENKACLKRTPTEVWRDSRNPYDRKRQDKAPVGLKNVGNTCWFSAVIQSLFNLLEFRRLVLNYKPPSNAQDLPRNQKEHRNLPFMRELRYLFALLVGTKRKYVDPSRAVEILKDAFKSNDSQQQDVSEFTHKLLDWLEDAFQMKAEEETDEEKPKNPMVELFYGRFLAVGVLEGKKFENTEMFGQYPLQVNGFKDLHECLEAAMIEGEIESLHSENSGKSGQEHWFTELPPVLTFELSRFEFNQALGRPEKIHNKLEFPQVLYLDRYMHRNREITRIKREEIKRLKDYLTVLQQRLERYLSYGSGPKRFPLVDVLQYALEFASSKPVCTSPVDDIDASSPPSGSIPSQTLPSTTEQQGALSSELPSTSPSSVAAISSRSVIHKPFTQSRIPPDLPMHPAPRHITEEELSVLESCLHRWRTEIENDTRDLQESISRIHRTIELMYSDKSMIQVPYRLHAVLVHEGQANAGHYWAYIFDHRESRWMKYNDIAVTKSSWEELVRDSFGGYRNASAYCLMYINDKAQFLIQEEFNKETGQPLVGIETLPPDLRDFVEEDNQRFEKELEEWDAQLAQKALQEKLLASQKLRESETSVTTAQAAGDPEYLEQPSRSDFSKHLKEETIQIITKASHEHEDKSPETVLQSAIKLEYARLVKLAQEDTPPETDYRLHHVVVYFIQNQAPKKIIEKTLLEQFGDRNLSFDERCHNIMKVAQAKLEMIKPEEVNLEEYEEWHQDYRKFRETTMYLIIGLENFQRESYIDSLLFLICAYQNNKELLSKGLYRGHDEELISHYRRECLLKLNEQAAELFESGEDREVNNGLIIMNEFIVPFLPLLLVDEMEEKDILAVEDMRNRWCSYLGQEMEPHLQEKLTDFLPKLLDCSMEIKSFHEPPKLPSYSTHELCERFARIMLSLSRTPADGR
Method in brief: as §1

USP28 = biological target: T3, USP28 (UniProt Q96RU2)
T3 sequence (whole entry): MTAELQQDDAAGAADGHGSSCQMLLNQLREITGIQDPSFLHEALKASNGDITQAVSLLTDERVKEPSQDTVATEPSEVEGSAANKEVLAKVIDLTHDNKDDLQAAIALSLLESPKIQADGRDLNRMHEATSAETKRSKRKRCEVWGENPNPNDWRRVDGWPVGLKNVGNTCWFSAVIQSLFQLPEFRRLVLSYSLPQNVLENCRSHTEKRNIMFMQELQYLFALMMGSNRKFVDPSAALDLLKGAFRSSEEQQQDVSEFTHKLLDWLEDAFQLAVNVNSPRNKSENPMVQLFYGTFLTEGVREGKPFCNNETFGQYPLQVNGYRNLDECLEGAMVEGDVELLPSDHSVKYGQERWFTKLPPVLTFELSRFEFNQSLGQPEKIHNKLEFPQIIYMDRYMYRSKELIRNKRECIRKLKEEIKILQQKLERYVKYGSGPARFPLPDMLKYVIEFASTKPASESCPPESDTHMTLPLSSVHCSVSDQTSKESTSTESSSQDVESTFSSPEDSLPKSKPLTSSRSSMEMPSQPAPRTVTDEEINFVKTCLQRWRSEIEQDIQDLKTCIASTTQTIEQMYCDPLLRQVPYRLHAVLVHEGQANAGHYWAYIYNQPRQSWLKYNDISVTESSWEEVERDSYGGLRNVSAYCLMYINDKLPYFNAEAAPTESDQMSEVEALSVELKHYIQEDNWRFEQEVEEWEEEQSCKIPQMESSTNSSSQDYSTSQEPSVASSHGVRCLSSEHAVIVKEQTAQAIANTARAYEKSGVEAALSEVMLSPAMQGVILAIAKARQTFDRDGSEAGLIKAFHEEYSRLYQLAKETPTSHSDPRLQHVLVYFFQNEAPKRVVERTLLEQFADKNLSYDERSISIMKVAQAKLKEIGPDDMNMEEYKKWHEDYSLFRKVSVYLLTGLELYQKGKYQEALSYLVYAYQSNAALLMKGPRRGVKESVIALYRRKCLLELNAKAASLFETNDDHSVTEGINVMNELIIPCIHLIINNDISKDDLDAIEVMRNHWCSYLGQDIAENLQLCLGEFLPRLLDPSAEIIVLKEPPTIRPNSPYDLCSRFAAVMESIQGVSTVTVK
Method in brief: as §1

Measured: log2 ratio of Biotin-Ahx-Ub-VS probe labelling

USP24, sequence (Q9UPU5 whole entry): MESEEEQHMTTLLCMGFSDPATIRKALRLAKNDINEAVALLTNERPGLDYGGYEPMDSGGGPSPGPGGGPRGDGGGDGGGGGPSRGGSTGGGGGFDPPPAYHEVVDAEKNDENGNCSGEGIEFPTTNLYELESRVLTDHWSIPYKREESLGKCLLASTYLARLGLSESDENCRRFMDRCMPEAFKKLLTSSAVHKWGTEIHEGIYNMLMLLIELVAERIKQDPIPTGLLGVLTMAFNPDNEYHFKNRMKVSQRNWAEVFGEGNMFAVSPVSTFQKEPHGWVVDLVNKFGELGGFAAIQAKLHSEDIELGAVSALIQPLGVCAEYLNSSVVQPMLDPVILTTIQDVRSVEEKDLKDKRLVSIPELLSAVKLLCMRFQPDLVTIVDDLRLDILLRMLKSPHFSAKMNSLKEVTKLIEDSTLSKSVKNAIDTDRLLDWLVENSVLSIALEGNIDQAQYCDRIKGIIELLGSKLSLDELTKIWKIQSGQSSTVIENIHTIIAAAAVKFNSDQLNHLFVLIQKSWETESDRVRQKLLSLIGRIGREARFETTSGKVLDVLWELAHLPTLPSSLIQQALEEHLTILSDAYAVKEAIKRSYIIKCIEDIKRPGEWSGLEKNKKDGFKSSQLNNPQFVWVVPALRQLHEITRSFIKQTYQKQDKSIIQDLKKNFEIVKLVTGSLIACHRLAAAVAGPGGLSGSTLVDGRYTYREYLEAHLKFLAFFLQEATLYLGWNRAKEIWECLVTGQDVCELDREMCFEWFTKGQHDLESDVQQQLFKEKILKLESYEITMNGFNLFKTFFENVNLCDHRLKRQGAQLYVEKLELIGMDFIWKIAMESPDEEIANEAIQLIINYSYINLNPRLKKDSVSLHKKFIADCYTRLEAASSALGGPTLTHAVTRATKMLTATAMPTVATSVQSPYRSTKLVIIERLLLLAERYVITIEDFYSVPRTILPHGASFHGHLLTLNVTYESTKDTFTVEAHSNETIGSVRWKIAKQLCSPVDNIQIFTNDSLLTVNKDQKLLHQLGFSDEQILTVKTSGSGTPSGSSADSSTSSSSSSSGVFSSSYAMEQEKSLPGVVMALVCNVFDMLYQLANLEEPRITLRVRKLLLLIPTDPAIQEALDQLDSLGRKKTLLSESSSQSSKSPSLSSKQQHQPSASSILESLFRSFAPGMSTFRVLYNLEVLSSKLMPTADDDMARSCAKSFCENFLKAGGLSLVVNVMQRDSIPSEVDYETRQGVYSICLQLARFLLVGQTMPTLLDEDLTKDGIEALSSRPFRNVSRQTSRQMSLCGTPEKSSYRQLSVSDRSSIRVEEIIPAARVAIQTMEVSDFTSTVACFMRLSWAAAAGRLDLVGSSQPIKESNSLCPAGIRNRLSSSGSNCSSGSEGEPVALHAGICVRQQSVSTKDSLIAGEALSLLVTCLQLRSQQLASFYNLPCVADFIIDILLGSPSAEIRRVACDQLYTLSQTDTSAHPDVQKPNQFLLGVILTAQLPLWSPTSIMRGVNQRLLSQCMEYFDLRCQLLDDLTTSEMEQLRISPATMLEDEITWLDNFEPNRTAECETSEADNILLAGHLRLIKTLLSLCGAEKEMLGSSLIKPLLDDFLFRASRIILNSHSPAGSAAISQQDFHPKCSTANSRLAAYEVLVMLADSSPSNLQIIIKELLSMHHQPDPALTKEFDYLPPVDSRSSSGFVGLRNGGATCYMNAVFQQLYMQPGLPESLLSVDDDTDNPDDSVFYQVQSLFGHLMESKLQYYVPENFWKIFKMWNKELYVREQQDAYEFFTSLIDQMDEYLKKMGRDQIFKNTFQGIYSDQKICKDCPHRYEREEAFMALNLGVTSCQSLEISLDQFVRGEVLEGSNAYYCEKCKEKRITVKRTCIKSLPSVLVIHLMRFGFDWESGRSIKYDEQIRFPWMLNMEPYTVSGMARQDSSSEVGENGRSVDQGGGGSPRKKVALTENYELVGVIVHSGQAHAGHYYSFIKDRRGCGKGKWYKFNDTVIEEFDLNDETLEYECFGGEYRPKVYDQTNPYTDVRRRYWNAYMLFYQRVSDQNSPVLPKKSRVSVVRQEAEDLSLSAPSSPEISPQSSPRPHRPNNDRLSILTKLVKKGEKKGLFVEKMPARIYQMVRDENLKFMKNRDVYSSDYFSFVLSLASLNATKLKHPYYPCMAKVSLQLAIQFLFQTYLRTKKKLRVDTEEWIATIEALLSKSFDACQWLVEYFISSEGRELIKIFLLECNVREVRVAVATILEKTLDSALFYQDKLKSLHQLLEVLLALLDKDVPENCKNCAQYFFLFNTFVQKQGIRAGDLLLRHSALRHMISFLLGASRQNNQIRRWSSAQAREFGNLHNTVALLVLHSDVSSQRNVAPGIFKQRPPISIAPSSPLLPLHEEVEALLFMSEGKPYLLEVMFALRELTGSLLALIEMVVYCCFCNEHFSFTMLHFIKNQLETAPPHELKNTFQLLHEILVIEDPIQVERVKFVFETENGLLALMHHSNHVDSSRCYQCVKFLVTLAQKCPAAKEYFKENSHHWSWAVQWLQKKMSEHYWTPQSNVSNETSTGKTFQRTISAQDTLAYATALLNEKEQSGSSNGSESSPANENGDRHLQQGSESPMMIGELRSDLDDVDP
USP16, sequence (Q9Y5T5 whole entry, looked up, the tested form may be a part): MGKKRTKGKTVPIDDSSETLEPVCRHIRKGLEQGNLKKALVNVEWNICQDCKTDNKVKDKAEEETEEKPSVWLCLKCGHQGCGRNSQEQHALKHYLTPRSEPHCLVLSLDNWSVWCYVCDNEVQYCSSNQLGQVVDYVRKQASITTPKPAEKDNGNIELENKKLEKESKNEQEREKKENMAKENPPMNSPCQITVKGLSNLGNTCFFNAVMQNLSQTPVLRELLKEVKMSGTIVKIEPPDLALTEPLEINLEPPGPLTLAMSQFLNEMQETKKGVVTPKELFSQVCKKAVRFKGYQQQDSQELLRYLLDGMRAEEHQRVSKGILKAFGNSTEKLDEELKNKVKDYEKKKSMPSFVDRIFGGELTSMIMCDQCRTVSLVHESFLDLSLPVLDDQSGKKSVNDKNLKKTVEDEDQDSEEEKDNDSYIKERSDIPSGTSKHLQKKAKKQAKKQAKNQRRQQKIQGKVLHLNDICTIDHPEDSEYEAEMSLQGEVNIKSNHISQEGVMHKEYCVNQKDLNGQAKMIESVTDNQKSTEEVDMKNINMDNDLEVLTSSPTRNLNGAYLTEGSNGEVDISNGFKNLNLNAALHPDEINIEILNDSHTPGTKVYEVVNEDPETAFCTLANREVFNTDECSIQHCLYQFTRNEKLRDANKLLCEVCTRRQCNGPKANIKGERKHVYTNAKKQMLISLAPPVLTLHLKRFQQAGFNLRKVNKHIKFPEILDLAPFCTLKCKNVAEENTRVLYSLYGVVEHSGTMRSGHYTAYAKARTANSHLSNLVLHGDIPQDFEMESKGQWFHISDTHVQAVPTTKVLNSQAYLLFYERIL

Cc1ccc(CC(NC(=O)CCl)c2ccccn2)cc1.Cl (stereo not given)
inactive: USP16 0.0921 | USP19 0.168 | USP24 -0.13 | USP25 -0.098 | USP28 -0.126
